High-throughput results deposited in PubChem by Buhrlage Lab, Dana-Farber Cancer Institute and Novartis Institutes for BioMedical Research (Cambridge, Mass).
The list is not random: actives were taken first. Their share in the collection is about 9.2%.
USP17 inh: human USP17-like deubiquitinase inhibition; AID 1645855; A8MUK1; inhibition, % at 50 µM; 6.5% of 47,000 active; purified USP17, Ub-rhodamine cleavage fluorescence, 3 h
OTUD3 block: human OTUD3 deubiquitinase inhibition; 0.7% of 47,000 active; AID 1645858; Q5T2D3; inhibition, % at 25 µM; purified OTUD3, Ub-rhodamine fluorescence, 2 h
Target sequence (Q5T2D3 whole entry, looked up): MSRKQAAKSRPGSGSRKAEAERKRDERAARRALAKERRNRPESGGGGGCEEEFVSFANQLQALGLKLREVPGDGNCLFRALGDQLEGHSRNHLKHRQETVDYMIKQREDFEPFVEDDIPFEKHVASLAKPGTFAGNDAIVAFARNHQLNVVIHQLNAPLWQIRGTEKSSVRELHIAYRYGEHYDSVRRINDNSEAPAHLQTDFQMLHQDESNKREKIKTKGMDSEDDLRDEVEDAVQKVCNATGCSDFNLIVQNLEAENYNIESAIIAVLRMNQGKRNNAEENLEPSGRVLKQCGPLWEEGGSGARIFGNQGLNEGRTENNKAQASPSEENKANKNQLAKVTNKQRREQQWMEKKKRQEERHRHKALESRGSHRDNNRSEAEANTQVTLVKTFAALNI
USP8 block: blocks human USP8 ubiquitin-rhodamine cleavage | P40818 | purified USP8, Ub-rhodamine cleavage fluorescence, 30 min | inhibition, % at 20 µM | 4.2% of 47,000 active | AID 1645853
USP10 block: inhibitors of human USP10 deubiquitinase; Q14694; purified USP10, Ub-rhodamine fluorescence, 60 min; inhibition, % at 20 µM; 1.1% of 47,000 active; AID 1645856
UCHL1 block: blocks human UCHL1 ubiquitin-rhodamine cleavage; inhibition, % at 20 µM; AID 1645859; 0.2% of 47,000 active; purified UCHL1, Ub-rhodamine cleavage fluorescence
USP7 block: inhibitors of human USP7 deubiquitinase; inhibition, % at 20 µM; 0.3% of 47,000 active; Q93009; purified USP7, Ub-rhodamine cleavage fluorescence; AID 1645854
Large screens that a line does not name were inactive. No stated cut-off is given here; in the data, active means inhibition above about 30%; inactive means the rest.

Cc1c(OCC(=O)Nc2nc3ccccc3[nH]2)ccc2c3c(c(=O)oc12)CCC3	USP17 inh 37.1
COc1ccc2cc(CCNC(=O)C3(c4ccc(Cl)cc4)CCCC3)c(=O)[nH]c2c1	USP17 inh 43
COc1ccc(C(=O)N2CCN(c3cnn4c(C)nnc4c3)CC2)cc1	none
Cc1cccc(NC(=O)Nc2ccc(C)c(C)c2)c1	none
COc1ccc(CCC(=O)Nc2nnc(C3CC(=O)N(c4ccccc4)C3)s2)cc1 (configuration not stated)	USP10 block 34
CCCn1c(-c2ccc(F)cc2)cn2c(-c3ccccc3)c(-c3ccccc3)nc12	USP8 block 68
Cc1ccc(Cn2cc(-c3noc(-c4ccncc4)n3)nn2)cc1	USP17 inh 79.1
O=C(c1cccnc1)N1CCC2(CCC(N3CCCC3)c3ccccc32)CC1 (configuration not stated)	none
O=C(CSC1=NC2(CCCC2)Nc2ccccc21)Nc1cccc(F)c1	none
Cc1nnc(Sc2cc(C(=O)NCCN3CCCC3)c3ccccc3n2)s1	USP17 inh 52
Cc1nnc(NC(=O)C(=O)c2cc(C)n(-c3ccc(Cl)cc3)c2C)s1	USP17 inh 42.8, USP8 block 41.0
COc1ccc(NC(=O)C(C)n2nc(-c3ccccc3)c3cc(Cl)ccc32)cc1 (configuration not stated)	none
CCOc1cc(CNC(=O)Cc2c(C)n[nH]c2C)ccc1OC	none
COC(=O)c1cccc2nc3c(C(C)O)cccc3nc12 (configuration not stated)	none
COc1ccc2oc(C(=O)Nc3ccc4ccccc4n3)c(C)c2c1	USP17 inh 32.0
COc1cc(NC(=O)Cn2nc(C(C)C)c(-c3cc(C)no3)cc2=O)cc(OC)c1	USP17 inh 30.7
COc1ccc(-c2nc3n(n2)C(c2cccc(O)c2)C2=C(CCCC2=O)N3)cc1 (configuration not stated)	USP17 inh 51
CCN1Cc2c(C(=O)N3CCC(C)CC3)ncn2-c2ccccc2S1(=O)=O	none
O=C(CC1SC(=O)NC1=O)Nc1ccc(Cl)cc1 (configuration not stated)	none
CCCC(C)NC(=O)COC(=O)c1cc(-c2ccc(Cl)cc2)nc2ccccc12 (configuration not stated)	none
CCN1CCc2nc(NC(=O)COc3c(Cl)cccc3Cl)sc2C1	USP17 inh 36.6
O=C1COc2ccc(Br)cc2CN1Cc1ccccc1F	none
Cc1cccc(-n2cnc(C(=O)N3CCN(Cc4ccc5c(c4)OCO5)CC3)c2)n1	none
Cc1cccc(CNC2=NCCNC23CCN(S(=O)(=O)c2ccccc2)CC3)c1	none
CCc1ccc(NC(=O)N2CC[C@@H]3CN(C)S(=O)(=O)[C@@H]3CC2)cc1	none
COc1ccccc1CNC(=O)CCCn1c(=O)c2ccccc2n(CC(=O)N2CCN(c3ccccc3)CC2)c1=O	USP17 inh 57.3
COc1cc(OC)cc(C(=O)Nc2ccc3oc(-c4ccc5ccccc5c4)nc3c2)c1	USP17 inh 33
Cc1nc(Nc2ccc(Cl)cn2)sc1C(=O)NC1CCCC1	USP8 block 31
Cc1cc(NC(=O)CSc2nnc(COc3ccc(Cl)cc3)o2)no1	none
Cc1ccc(-c2nc(CNC(=O)Cc3ccccc3)cs2)cc1	none
CC1=C(C(=O)N2CCCCC2)C(c2ccc(Br)cc2)n2ncnc2N1 (configuration not stated)	none (no result: USP17 inh)
COc1ccc(C2(c3nnc(C4CC4C)o3)CCOCC2)cc1 (configuration not stated)	none (no result: USP17 inh)
CCN(CC)S(=O)(=O)c1ccc(O)c(NC(=O)COc2ccccc2F)c1	USP17 inh 33.4
COc1cccc(OC(C)C(=O)NCc2ccc(-c3ncncc3-c3cc(C)no3)cc2)c1 (configuration not stated)	none
Cc1ccc2c(c1)c(=O)c(C(=O)c1ccc(F)cc1)cn2CC(=O)Nc1ccc2c(c1)OCCO2	USP17 inh 70
Cc1ccc(-n2nc(C)c3c2NC(=O)CC3C(=O)c2cc3ccccc3o2)cc1C (configuration not stated)	USP17 inh 74
Cc1ccc(-c2cn(CC(=O)NCc3cccc(F)c3)c(=O)o2)cc1	USP17 inh 77.0
CC1(c2ccco2)NC(=O)N(CC(=O)Nc2ccc(N3CCCCCC3)cc2)C1=O (configuration not stated)	USP17 inh 43.7
COc1cccc2cc(C(=O)Nc3nc(-c4ccncc4)cs3)oc12	USP17 inh 31.3, OTUD3 block 32.3, USP8 block 48.7, USP10 block 47.9, USP7 block 48.8
COc1cc2c(c(OCC(=O)Nc3ccc4c(c3)OCCO4)c1)C(=O)O[C@@H](C)CCCC(=O)CCCCC2	USP8 block 68, USP10 block 32
Cc1nc(-c2cnccn2)n(CC(=O)Nc2cccc(C#N)c2)c(=O)c1C	none
COC(=O)c1ccccc1NC(=O)COC(=O)CCc1ccccc1	USP8 block 35
COc1ccc2[nH]cc(S(=O)(=O)c3ccc(C#N)cc3)c(=O)c2c1	USP17 inh 31.4
Cc1cccc(NC(=O)C2CC(=O)NC(N3CCN(c4ccccc4)CC3)=N2)c1 (configuration not stated)	USP8 block 33.9
Cc1ccccc1S(=O)(=O)N1CCC(n2cnc3ccccc3c2=O)CC1	none
NC(c1c(O)ccc2ccccc12)P(=O)(O)O (configuration not stated)	USP8 block 37.5
CCc1ccccc1NC(=O)NCCc1cn(C)c2ncccc12	none (no result: USP17 inh)
CCOc1ccc(NC(=O)COc2ccccc2OC)c2cccnc12	USP8 block 32.8
Cc1ccc2c(c1)c(=O)c(C(=O)c1ccccc1)cn2CC(=O)Nc1ccc(C)c(Cl)c1	USP8 block 59
O=C(NC1CCS(=O)(=O)C1)c1cc(-c2ccccn2)nc2ccccc12 (configuration not stated)	none
O=C(NC(Cc1ccccc1)c1nc2ccccc2[nH]1)C1CC1 (configuration not stated)	USP17 inh 54, USP8 block 48
O=C(NC1CC1)c1ccc(C2Nc3ccccc3S(=O)(=O)N2)cc1 (configuration not stated)	none
COc1ccccc1C(=O)Oc1ccc(-c2ccc(C#N)cc2)cc1	USP17 inh 49
CC(=O)C1=C(O)[C@]2(O)C(=O)c3c(c(C)c4ccc(C)c(O)c4c3O)C[C@H]2[C@@H](N)C1=O	USP17 inh 59.8, OTUD3 block 67.1, UCHL1 block 65.6, USP7 block 58.1
O=C(O)c1cc(NC(=O)C(Sc2cccc(NC(=O)c3ccccc3F)c2)c2ccccc2)ccc1O (configuration not stated)	none
Cc1cc(=O)[nH]c(SCC(=O)c2cc(C)n(CCC3=CCCCC3)c2C)c1C#N	USP17 inh 47, USP8 block 49, USP10 block 45
COc1ccc(NC(=O)C(C)OC(=O)CNC(=O)c2ccc(Cl)cc2Cl)cc1 (configuration not stated)	none
Cc1ccc(-n2nnc(C(=O)NC(C)C)c2C2CC2)cc1	none
Cc1ccc(S(=O)(=O)c2cnc3ccc(F)cc3c2N2CCCCCC2)cc1	USP8 block 33.2
COc1ccc(N2CCN(Cc3cc(=O)oc4cc(OC)ccc34)CC2)cc1	none
